# Reference: PubChem BioAssay AID686976 (The Scripps Research Institute Molecular Screening Center, 2013)
# The campaign covered roughly 1,900 compounds. About 320 (17%) were called active. A selection follows. Values without a mark were called inactive. No stated cut-off is given here; in the data, active means inhibition above about 30%; inactive means the rest.
# System: CCHF virus ovarian tumor domain protease (vOTU, L protein)
# Test: CCHFV vOTU protease inhibitors, confirmation, biochemical, Pep-AMC substrate, fluorescence (AID 686976)
# Details: Recombinant CCHFV vOTU, at 11.5 µM, hits give high values
row,SMILES,inhibition
1,O=C(OCC(=O)c1cccs1)c1ccc([N+](=O)[O-])o1,-0.43%
2,CC1=NN(c2ccc(Cl)c(C(=O)O)c2)C(=O)/C1=C/c1ccc(-c2ccccc2[N+](=O)[O-])o1,5.11%
3,Cc1cc(C)c2c(=O)[nH]c(SCC(=O)Nc3ccc(Br)cc3)nc2n1,-13.3%
4,CCN(CC)P(=O)(Oc1cccc(C)c1)N(CC)CC,-12.8%
5,COc1ccc(C(N)c2csc(NC(=O)Nc3cccc(C(F)(F)F)c3)n2)cc1 (configuration not stated),-16.9%
6,O=C(NCc1ccc(F)cc1)c1cc(C2CCCCN2C(=O)C2CCCCC2)on1 (configuration not stated),-10.2%
7,Cc1ccc(CSc2nc(-c3ccccc3)c(C#N)c(=O)[nH]2)cc1,13.2%
8,COc1ccccc1CNS(=O)(=O)c1cc2c3c(c1)CCC(=O)N3CCC2,-12.5%
9,COc1ccc2c(c1)C(C)=CC(C)(C)N2C(=O)Nc1ccccc1,-94.5%
10,COCCNC(=O)Nc1ccc2nc(-c3ccco3)c(-c3ccco3)nc2c1,1.78%
11,CCN(C[C@H]1N[C@@](CC)(C(=O)OC)[C@H]2C(=O)N(Cc3ccccc3)C(=O)[C@@H]12)S(=O)(=O)c1ccc(C(F)(F)F)cc1,7.2%
12,Oc1ccc(N=Cc2c(O)ccc3ccccc23)cc1,4.75%
13,CC(=O)N(C1=C(Cl)C(=O)c2ccccc2C1=O)c1ccc(C(=O)O)cc1,101% (active)
14,CCN(CC)C(=O)C1=C(C)N(Cc2ccc(C(C)(C)C)cc2)C(=O)C(CC(=O)NCc2cccc3ccccc23)C1 (configuration not stated),3.3%
15,COc1cc(NC(=O)COC(=O)c2ccc([N+](=O)[O-])s2)cc(OC)c1OC,81.3% (active)
16,CCCSc1nc(NCc2ccco2)c2c3c(sc2n1)COC(C)(CC)C3 (configuration not stated),-14.8%
17,COCCn1nnnc1C(c1cc2ccc(OC)cc2[nH]c1=O)N1CCc2ccccc2C1 (configuration not stated),20.7%
18,COc1ccc(F)cc1C(=O)C1CCCN(C(=O)CCc2ccccn2)C1 (configuration not stated),-14.7%
19,O=C(NC1CCCCC1)N1CCc2[nH]c3ccccc3c2C1,-22.6%
20,CC(C)(C)c1ccc(S(=O)(=O)NCC2CCN(C(=O)C(=O)c3cc4ccccc4o3)CC2)cc1,-5.86%
21,Oc1ccc(CNc2ccccc2O)cc1,-5.66%
22,Cc1oc2c(F)c(F)c(F)c(F)c2c1S(=O)(=O)Nc1cccc(C(F)(F)F)c1,13.9%
23,COC(=O)[C@]12C[C@H](CC(=O)NCc3ccc(C)o3)C(=O)N(CCC3=CCCCC3)C1=C[C@H](C(C)(C)C)O[C@@H]2C,9.58%

row,SMILES,inhibition
1,O=C1Nc2ccc([N+](=O)[O-])cc2C1=Nc1cccc(CO)c1,58.4% (active)
2,CC(C(=O)Nc1ccccc1-c1ccccc1)N1CCOCC1 (configuration not stated),-10.3%
3,Clc1ccc(C2=CSC3=Nc4cccc5cccc(c45)N23)cc1,94.7% (active)
4,COC(=O)[C@@]12C[C@@H](CC(=O)NCc3cccc(C(F)(F)F)c3)C(=O)N(Cc3ccco3)C1=CCC(C)(C)C2,12.2%
5,O=C(COc1ccc(Cl)cc1)N1CCN(c2cccc(C(F)(F)F)c2)CC1,-7.38%
6,COc1ccccc1C1C(C#N)=C(N)Oc2c1c(-c1ccccc1)nn2-c1ccccc1 (configuration not stated),1.06%
7,COc1ccc2c(c1)c(=Cc1ccc(N(C)C)cc1)c1cc(-c3ccccc3)[n+](C)n12,-15.8%
8,Cc1cc(OC(C)C(=O)Nc2ccc(S(=O)(=O)Nc3onc(C)c3C)cc2)cc(C)c1Cl (configuration not stated),12.3%
9,Cc1nnc(NC(=O)Nc2ccc(Cl)c(Cl)c2)s1,-15.1%
10,CCn1nnnc1SCC(=O)Nc1ccc(N(C)C)cc1,6.35%
11,Nc1ccc(N=Nc2ccccc2Cl)c(N)n1,8.04%
12,CCOc1cc(NC(=O)c2ccccc2C(=O)O)c(OCC)cc1NC(=O)c1ccccc1F,-9.49%
13,O=C(Nc1cccc(S(=O)(=O)N2CCCCC2)c1)c1ccc2c(c1)OCO2,-5.32%
14,CC(C)Cn1c(N)c(C(=O)NCc2cccs2)c2nc3ccccc3nc21,-76.7%
15,COc1ccc(C(=O)/C=C/c2ccc(-c3ccccc3)cc2)cc1CSCC(=O)O,0.4%
16,CN1CCN(Cc2nc3cc(NC(=O)COc4ccc([N+](=O)[O-])cc4)ccc3n2C)CC1,-12.5%
17,COc1cccc(NC(=O)C(=O)c2cn(CC(=O)N3CCOCC3)c3ccccc23)c1,0.94%
18,Cc1ccc(S(=O)(=O)N2[C@@H](c3ccc(Br)cc3)C(C(=O)O)=C[C@H]2CC2CCCC2)cc1,24.4%
19,CN1c2ccc(C=O)c3c(C=O)ccc(c23)N(C)C1(C)C,-100%
20,O=C1C=C(NS(=O)(=O)c2ccccc2)C(=O)c2ccccc21,15.4%
21,Cc1cc(C)cc(NC(=S)NCCc2c[nH]c3ccccc23)c1,-3.11%
22,CCCCCC(=O)N1C[C@H](O)[C@@H](n2cc(COC(=O)c3ccccc3)nn2)C[C@@H]1c1ccc(C)cc1,7.84%
23,CCOC(=O)c1ccc(NC(=O)c2nc[nH]c2C(=O)N[C@@H](CCCCNC(=O)OC(C)(C)C)C(=O)OC(C)(C)C)cc1,12.5%

row,SMILES,inhibition
1,CCOc1ccc(C(=O)Nc2ccc(S(=O)(=O)NCC3CCCO3)cc2)cc1OCC (configuration not stated),-7.98%
2,CCc1ccc2c(c1)NC(=O)C2(C)Cc1ccc(OC(F)(F)F)cc1 (configuration not stated),3.85%
3,O=C(NCCc1ccc(Cl)cc1Cl)c1cc([N+](=O)[O-])c[nH]c1=O,-6.11%
4,CC(C)Oc1ccc(CN2CCC2(C)C(=O)NCc2ccc(C(F)(F)F)cc2)cc1 (configuration not stated),8.85%
5,Cc1ccnc(NS(=O)(=O)c2ccc(NC(=O)c3oc4ccccc4c3C)cc2)n1,5.34%
6,O=C(O)c1cc(S(=O)(=O)Nc2ccc3cn[nH]c3c2)ccc1Br,-10.8%
7,O=C1Nc2ccccc2-n2nnnc2C1N1CCN(c2cccc(C(F)(F)F)n2)CC1 (configuration not stated),-5.01%
8,Oc1ccc(/C=N/Nc2ccc(C(F)(F)F)cn2)cc1O,-17.2%
9,COc1ccc(NC(=O)C[C@H]2C(=O)N(CCc3ccccc3)C[C@@H]2C)cc1,-25.5%
10,CC1CCCCC12NC(=O)N(CC(=O)OCC(=O)NCc1ccc(F)cc1)C2=O (configuration not stated),-0.61%
11,COc1ccccc1N=Nc1c(O)[nH]c(=S)[nH]c1=O,30.5% (active)
12,O=S(=O)(Nc1ccc(O)c2ccccc12)c1ccc(OC(F)(F)F)cc1,10.3%
13,CCc1ccc(OCC(=O)NCC(c2ccc(Cl)cc2)N2CCCCC2)cc1 (configuration not stated),14.2%
14,CCNC(=S)N1CCN(c2ncccn2)CC1,-9.28%
15,CN(C)N1C(N)=C(C#N)C(c2ccc(Br)cc2)C2=C1CCCC2=O (configuration not stated),-25.8%
16,CCCS(=O)(=O)NC(=O)C1(C)CCN(C(=O)c2sccc2C)C1 (configuration not stated),-18.9%
17,Cc1cccc(C)c1NC(=O)CNC(=O)c1c(C)nn(-c2ccccc2)c1C,-17.8%
18,C=CCC[C@@H](CCCCC)OC(=O)/C=C/[C@@H](O)[C@H](O)C[C@H](O)CC=C,-0.24%
19,Cc1coc2c(O)cc3c(c12)OC1(N2CCCCC2)C(=O)NCCCC31 (configuration not stated),47.2% (active)
20,CCN(CC)CCCC(C)n1c2nc(=O)[nH]c(=O)c-2nc2cc(Cl)ccc21 (configuration not stated),98.9% (active)
21,CC(=O)N1CCN(c2ccc(NCc3ccc(C(C)C)cc3)cc2)CC1,-11.5%
